Potency and outcome data for 26 compounds are collected here from PubChem BioAssay (NCATS).

Assay [1] addresses Glutathione peroxidase 1 (Homo sapiens) (UniProt P07203). Kind of assay: Primary qHTS Assay for Inhibitors of Recombinant Selenoprotein Glutathione Peroxidase 1 (GPX1) (AID 1845191). Also: nearly all actives have a fitted effect of over 65% in size. Also: potency is read from the fitted curve at half-maximal effect. The conditions noted are these: recombinant GPX1, GR-coupled NADPH fluorescence, 15 min; series mostly up to 48.8 µM. The method in brief: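 GPX1 10 nM, GR 100 nM, GSH 1 mM, NADPH 0.5 mM, CHP 0.5 mM (final). 30-min cpd preincubation, RT. Ex340/Em450 read t=0, t=15 min.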
For orientation: Quantitative high-throughput screening tests each substance at several concentrations.

For assay [2], the target named is Phospholipid hydroperoxide glutathione peroxidase GPX4 (Homo sapiens) (UniProt P36969). In words: Primary qHTS Assay for Inhibitors of Recombinant Selenoprotein Glutathione Peroxidase 4 (GPX4) (AID 1845192). Also: nearly all actives have a fitted effect of over 65% in size. Also: potency is read from the fitted curve at half-maximal effect. The conditions noted are these: recombinant GPX4, GR-coupled NADPH fluorescence, 15 min; series mostly up to 50 µM. The method in brief: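 qHTS, GR-coupled: GPX4 200 nM + cpd 30 min RT → GSH 1 mM, NADPH 0.5 mM, GR 100 nM → CHP 0.5 mM start; fluor 340/450 at t0 and t15 min; no-enzyme wells as control.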
Phospholipid hydroperoxide glutathione peroxidase GPX4 (Homo sapiens), sequence (P36969 whole entry, looked up): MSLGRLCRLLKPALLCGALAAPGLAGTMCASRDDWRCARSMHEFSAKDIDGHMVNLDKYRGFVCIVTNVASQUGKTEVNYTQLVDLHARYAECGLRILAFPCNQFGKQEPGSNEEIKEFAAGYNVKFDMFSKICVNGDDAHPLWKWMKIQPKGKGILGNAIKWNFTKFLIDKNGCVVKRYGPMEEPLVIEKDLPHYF

The target of assay [3] is Metallo-beta-lactamase type 2 (Klebsiella pneumoniae) (UniProt C7C422). In words: qHTS to identify inhibitors of the New Delhi Metallo-beta-lactamase (NDM): assay validation screen against the NCATS LOPAC Collection (AID 1794843).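 Also: nitrocefin turnover by NDM-1 measured as 485 nm absorbance at plateau.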 The conditions noted are these: NDM-1 enzyme, nitrocefin hydrolysis, absorbance 485 nm; series mostly up to 38.4 µM. The procedure, abridged: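 NDM-1 at 2 nM final in 50 mM HEPES pH 7.0 with 1 uM ZnSO4 and 0.01% Tween20 was preincubated with library compounds in DMSO. Nitrocefin (50 uM stock) was then added, and absorbance at 485 nm was read at the kinetic plateau.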
Metallo-beta-lactamase type 2 (Klebsiella pneumoniae), sequence (C7C422 whole entry, looked up): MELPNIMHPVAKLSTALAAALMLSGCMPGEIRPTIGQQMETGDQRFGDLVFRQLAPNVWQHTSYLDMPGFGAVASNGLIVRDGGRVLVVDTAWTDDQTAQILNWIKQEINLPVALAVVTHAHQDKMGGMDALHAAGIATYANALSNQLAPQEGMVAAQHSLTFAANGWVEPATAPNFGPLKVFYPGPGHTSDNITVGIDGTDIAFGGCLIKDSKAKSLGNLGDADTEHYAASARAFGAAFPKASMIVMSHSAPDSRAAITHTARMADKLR

Assay [4] in a line: Quantitative High-Throughput drug screen in 47 multiple myeloma cell lines against the NCATS MIPE library collection: FR4_PLB cell viability assay (AID 1918924; also: nearly all actives have a fitted effect of over 35% in size; also: potency is read from the fitted curve at half-maximal effect). The conditions noted are these: FR4_PLB myeloma cells viability, CellTiter-Glo ATP, 48 h; series mostly up to 45.8 µM. The procedure, abridged:
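Relative luminescence from CellTiter-Glo served as the viability signal, referenced to DMSO-treated (100%) and cell-free medium (0%) controls. Treatment lasted 48 hours at 37C with 500 cells per well.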

Assay [5] has as its target Luciferin 4-monooxygenase (Photinus pyralis) (UniProt P08659). In words: Primary firefly luciferase (FLuc) qHTS assay for identification of artifact compounds. (AID 1845220). Also: nearly all actives have a fitted effect of over 60% in size. Also: potency is read from the fitted curve at half-maximal effect. The conditions noted are these: purified firefly luciferase, luminescence, 5 min; series mostly up to 54.1 µM. The procedure, abridged: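 In this counter-screen for luciferase artifacts, test compounds met substrate (10 uM each luciferin and ATP) before 10 nM enzyme started the reaction. Light output was measured 5 min later.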

Assay [6] in a line: Primary fluorescence-based thiol-reactive (MSTI) qHTS assay for identification of artifact compounds. (AID 1845221). Also: nearly all actives have a fitted effect of over 65% in size. Also: potency is read from the fitted curve at half-maximal effect. The conditions noted are these: MSTI thiol-reactivity probe, 1 h; series mostly up to 53.8 µM. The method in brief: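 Curve-fitted percent inhibition (4-parameter Hill) derived from fluorescence, Ex 525/Em 598 nm, scaled with Acetyl-MSTI and MSTI; 1 h incubation at room temperature.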

Assay [7] deals with Nanoluciferase (engineered Oplophorus gracilirostris luciferase). Kind of assay: Primary Nanoluciferase (NLuc) qHTS assay for identification of artifact compounds. (AID 1845222).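 Also: NLuc secreted into diluted conditioned medium of S16 cells.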 The conditions noted are these: NLuc-conditioned medium, Nano-Glo luminescence, 5 min; series mostly up to 54.1 µM. The procedure, abridged: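 Using secreted nanoluciferase in S16 culture medium (0.22 um filtered, 1:55 dilution), compounds were preincubated 15 min at RT. Signal was generated with Nano-Glo reagent (1:100) over 5 min.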

The nature of assay [8]: Primary redox qHTS assay for identification of artifact compounds. (AID 1845223). The conditions noted are these: Amplex Red/HRP redox cycling with DTT, fluorescence; series mostly up to 53.8 µM. The procedure, abridged: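 Redox-cycling detection via DTT (250 uM final) oxidation coupled to Amplex Red (25 uM)/HRP (250 mU/mL) in HBSS. 15 min preincubation plus 30 min after DTT, room temperature. Ex/Em 525/598 nm; 4-parameter Hill fit against DMSO and 10 uM DA3003.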

The nature of assay [9]: Quantitative High-Throughput drug screen in 47 multiple myeloma cell lines against the NCATS MIPE library collection: Delta47_JCRB cell viability assay (AID 1918925; also: potency is read from the fitted curve at half-maximal effect; nearly all actives have a fitted effect of over 45% in size). The conditions noted are these: Delta47 myeloma viability, CellTiter-Glo ATP, 48 h; series mostly up to 45.8 µM. The procedure, abridged:
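Inhibition of cell viability is measured here. Each line was plated at 500 cells per well, treated with MIPE 4.0 drugs, kept 48 hours at 37C, then assayed for ATP content by CellTiter-Glo luminescence.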

The structures appear in SMILES notation. “And” between values parts separate entries of the source, which are not always exact repeats. Equal entries are not always repeated. Results filed as inconclusive are left out. Some compounds were tested as several samples or in several runs, with calls that do not always agree. The source made the active and inactive calls. Calls follow the shape of the dose curve; as a rule, active = well fitted curve in the direction sought with a large enough effect; inconclusive = small, poorly fitted or top-dose-only effect, or another doubt; inactive = no such curve, though single readings can be large; an effect the other way counts as inactive or inconclusive.

Glutathione peroxidase 1 (Homo sapiens), sequence (P07203 whole entry, looked up): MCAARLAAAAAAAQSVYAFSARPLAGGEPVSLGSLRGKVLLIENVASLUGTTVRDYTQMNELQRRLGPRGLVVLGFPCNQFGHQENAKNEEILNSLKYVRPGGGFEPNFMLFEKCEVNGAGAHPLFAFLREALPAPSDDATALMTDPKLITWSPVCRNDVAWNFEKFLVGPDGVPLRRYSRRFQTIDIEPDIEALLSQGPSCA

With `CO[C@H]1C[C@@H]2CC[C@@H](C)[C@@](O)(O2)C(=O)C(=O)N2CCCC[C@@H]2C(=O)O[C@H]([C@@H](C)C[C@@H]2CC[C@H](O)[C@H](OC)C2)CC(=O)[C@H](C)C=C(C)[C@@H](O)[C@@H](OC)C(=O)[C@H](C)C[C@H](C)C=CC=CC=C1C`, the Potency entry in assay [1] and in [2] was “inactive” in each case.
`COc1cccc(-c2cc(=O)c3ccccc3o2)c1N`: the Potency result in assay [3], in assay [1] and in assay [2] was “inactive” each time.
Take `CCCCC1C(=O)N(c2ccccc2)N(c2ccccc2)C1=O`: the Potency result in assay [3], in [1] and in assay [2] was “inactive” in each case.
On to `Clc1ccc(C(c2ccc(Cl)cc2)n2cc[n+](CC(OCc3ccc(Cl)cc3Cl)c3ccc(Cl)cc3Cl)c2)cc1` (stereo unspecified), for which the Potency entry in [3], in assay [1] and in assay [2] was “inactive” in each case. The Potency in [4] is 20.9 µM (active).
As for `NC(N)=Nc1nc(CSCC/C(N)=N/S(N)(=O)=O)cs1`, the Potency entry in [3] and in assay [2] was “inactive” each time.
On to `CCN(CC)CCNC(=O)c1ccc(N)cc1`, for which the Potency entry in assay [3], in assay [1], in assay [2], in assay [5], in assay [6] and in assay [7] was “inactive” in each case. The compound was classed as inactive in assay [8].
As to `CCCNC(=O)NS(=O)(=O)c1ccc(Cl)cc1`, the Potency entry in assay [3], in [1], in assay [2], in [5] and in assay [6] was “inactive” throughout. The compound was called inactive in [8].
In the case of `Clc1ccc(Cn2c(CN3CCCC3)nc3ccccc32)cc1`, the Potency entry in [3], in assay [1], in assay [2], in assay [5], in [6] and in [7] was “inactive” throughout. In addition, in assay [8], the outcome was inactive.
On to `CC(C)(C)Cn1c(N)nc2ccc(-c3[nH]c(C(C)(C)C)nc3-c3ccc(F)cc3)nc21`, for which the Potency in [1] was 16.1 µM (active); in [2] it was “inactive and 9.04 µM (active)”; in [6], 1.89 µM (active). The Potency entry in assay [5] and in [7] was “inactive” throughout. The result in assay [8] was inactive.
As for `O=c1[nH]cnc2c1ncn2[C@H]1CC[C@@H](CO)O1`, the Potency entry in [1], in [2], in assay [5], in [6], in assay [7] and in [4] was “inactive” in each case. Further, the call in assay [8] was inactive.
For `CN[C@@H](C)C(=O)N[C@H]1CN(C(=O)CC(C)C)CC[C@H]2CC[C@@H](C(=O)NC(c3ccccc3)c3ccccc3)N2C1=O`, the Potency entry in assay [1], in assay [2], in [5], in assay [6] and in assay [7] was “inactive” throughout. Moreover, the compound was classed as inactive in [8].
Regarding `C=C1C(=O)[C@@]23C(CC[C@@H]1[C@H]2O)[C@@]12CO[C@]3(O)[C@@H](O)[C@@H]1C(C)(C)CC[C@@H]2O` (stereo partly specified), the Potency result in assay [1], in assay [2], in assay [5], in [6] and in assay [7] was “inactive” throughout. Further, the compound was called inactive in [8]. Moreover, in [4], the Potency was 6.62 µM (active).
For the compound `COc1ccc(Cc2ccc(NC(N)=O)cc2)cc1-c1cccc(Cl)c1`, the Potency result in [1], in assay [2], in assay [5], in [6], in [7] and in assay [4] was “inactive” throughout. The compound was called inactive in assay [8].
Take `CNC1CCC(N(Cc2cccc(-c3ccncc3)c2)C(=O)c2sc3c(F)ccc(F)c3c2Cl)CC1` (stereo unspecified): the Potency entry in [1], in assay [2], in [5], in assay [6] and in [7] was “inactive” in each case. The compound was called inactive in [8]. Further, the Potency in assay [4] was 14.8 µM (active); in assay [9] it was 16.6 µM (active).
On to `CC(C)C[C@H](CC(=O)O)C(=O)N[C@@H](Cc1c[nH]c2ccccc12)C(=O)N[C@@H](C)c1ccccc1`, for which the Potency entry in assay [1] and in assay [2] was “inactive” in each case.
With `NC(=O)c1cccc(-c2cc(Nc3ccc(OC(F)(F)F)cc3)ncn2)c1`, the Potency entry in [1], in assay [2], in [5], in [6] and in [7] was “inactive” throughout. Besides, the outcome in assay [8] was inactive.
With `N#CC1(c2ccc(NC(=O)c3cccnc3NCc3ccncc3)cc2)CCCC1`, the Potency entry in assay [1] and in assay [2] was “inactive” in each case.
For `CN(C)Cc1cccc(N=C(c2ccccc2)c2c(O)[nH]c3cc(C(=O)N(C)C)ccc23)c1`, the Potency result in [1] and in assay [2] was “inactive” in each case.
`CC(C)n1cnc2c(NCCCCCCNC(=O)OC(C)(C)C)nc(NCCO)nc21`: the Potency entry in [1] and in [2] was “inactive” throughout.
As for `COc1cccc([C@@H](C)NCCCc2ccccc2Cl)c1`, the Potency entry in [1] and in assay [2] was “inactive” each time.
Regarding `CCOc1ccc(Nc2nc(-c3c(C)nc4ccccn34)cs2)cc1`, the Potency entry in [1], in assay [2], in assay [5] and in assay [7] was “inactive” in each case. Besides, the Potency in assay [6] was 2.67 µM (active). The compound was classed as inactive in assay [8].
Regarding `Cc1nc(N)sc1-c1ccnc(Nc2ccc(N3CCOCC3)cc2)n1`, the Potency entry in assay [1], in [2] and in assay [7] was “inactive” throughout. The Potency in assay [5] was 5.36 µM (active); in [6], 1.5 µM (active); in assay [4], 14.8 µM (active); in assay [9], 10.5 µM (active). In addition, the compound was called inactive in assay [8].
Take `O=C(NC1CCOCC1)c1ccc(-c2cc(-c3cn[nH]c3-c3ccccn3)ccn2)cc1`: the Potency result in [1], in assay [2], in [5], in assay [6], in [7] and in assay [4] was “inactive” throughout. The compound was classed as inactive in assay [8].
For `CS(=O)c1ccc(-c2nc(-c3ccc(F)cc3)c(-c3ccncc3)[nH]2)cc1` (stereo unspecified), the Potency entry in [1], in [5], in [6] and in assay [7] was “inactive” throughout. Further, the Potency in [2] was 25.5 µM (active). Moreover, the call in [8] was inactive.
Take `CC(C)C(=O)Oc1ccc(CO)cc1[C@H](CCN(C(C)C)C(C)C)c1ccccc1`: the Potency result in assay [1], in assay [2], in assay [5], in assay [6] and in assay [7] was “inactive” each time. The outcome in assay [8] was inactive.
For `CC(=O)Nc1ccc([C@H](C)C(=O)Nc2ncc(C(C)C)s2)cc1`, the Potency entry in [1], in assay [2], in assay [5], in assay [6] and in assay [7] was “inactive” throughout. In addition, the compound was classed as inactive in [8]. In addition, the Potency in assay [4] was 1.87 µM (active).
